This is part of a sample that, as a whole, favours compounds with a hit. Of some 83,000 tested, about 20% had one in any assay.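 96-well plates, one dose, 48 hours. Percent growth reported; active if below 10.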 Active and inactive are the calls of the source.
Columns and labels:
Assay in all cases: NCI-60 one-dose screen, 48 h (100 = growth as untreated, 0 = no growth, -100 = all killed)
Conditions in all cases: 10 µM unless noted
DU-145 prostate = tested on: DU-145 prostate
K-562 leukemia = tested on: K-562 leukemia
MALME-3M melanoma = tested on: MALME-3M melanoma
MDA-MB-231 breast = tested on: MDA-MB-231 breast
RXF 393 renal = tested on: RXF 393 renal
SF-268 CNS = tested on: SF-268 CNS
SF-295 CNS = tested on: SF-295 CNS
SF-539 CNS = tested on: SF-539 CNS
UACC-257 melanoma = tested on: UACC-257 melanoma
M14 melanoma = tested on: M14 melanoma
HCT-15 colon = tested on: HCT-15 colon
HT29 colon = tested on: HT29 colon
SNB-75 CNS = tested on: SNB-75 CNS
SNB-19 CNS = tested on: SNB-19 CNS
U251 CNS = tested on: U251 CNS
PC-3 prostate = tested on: PC-3 prostate
SK-MEL-5 melanoma = tested on: SK-MEL-5 melanoma
UACC-62 melanoma = tested on: UACC-62 melanoma
LOX IMVI melanoma = tested on: LOX IMVI melanoma
SK-MEL-28 melanoma = tested on: SK-MEL-28 melanoma

Measured: growth

O=C(O)c1cn(C2CC2)c2cc(N3CCN(C(=O)CSc4nnc(-c5ccc(Cl)cc5)n4-c4ccccc4)CC3)c(F)cc2c1=O
inactive: DU-145 prostate 108% | K-562 leukemia 96.1% | MALME-3M melanoma 114% | MDA-MB-231 breast 106% | RXF 393 renal 113% | SF-268 CNS 103% | SF-295 CNS 107% | SF-539 CNS 105% | UACC-257 melanoma 96.4% | M14 melanoma 109% | HCT-15 colon 104% | HT29 colon 97.2% | SNB-75 CNS 95.8% | SNB-19 CNS 91.3% | U251 CNS 101% | PC-3 prostate 93.7% | SK-MEL-5 melanoma 98.8% | UACC-62 melanoma 91.3% | LOX IMVI melanoma 72.3% | SK-MEL-28 melanoma 109%

CC(C)(C)c1ccc2oc(=O)n(SC(Cl)(Cl)Cl)c2c1
inactive: DU-145 prostate 111% | K-562 leukemia 82.4% | MALME-3M melanoma 109% | MDA-MB-231 breast 104% | RXF 393 renal 110% | SF-268 CNS 98.2% | SF-295 CNS 97.1% | SF-539 CNS 97.2% | UACC-257 melanoma 111% | M14 melanoma 94.4% | HCT-15 colon 99.1% | HT29 colon 90.4% | SNB-75 CNS 98.1% | SNB-19 CNS 112% | U251 CNS 104% | PC-3 prostate 99.3% | SK-MEL-5 melanoma 107% | UACC-62 melanoma 109% | LOX IMVI melanoma 93.4% | SK-MEL-28 melanoma 112%

S=C(Nc1ccc(Cl)cc1)c1ccccn1
inactive: DU-145 prostate 105% | K-562 leukemia 90% | MALME-3M melanoma 85.2% | MDA-MB-231 breast 93.1% | RXF 393 renal 97.8% | SF-268 CNS 96.5% | SF-295 CNS 91.4% | SF-539 CNS 102% | UACC-257 melanoma 91.1% | M14 melanoma 103% | HCT-15 colon 98.1% | HT29 colon 94.1% | SNB-75 CNS 79.7% | SNB-19 CNS 92.2% | U251 CNS 88.6% | PC-3 prostate 85.6% | SK-MEL-5 melanoma 94.1% | UACC-62 melanoma 82.5% | LOX IMVI melanoma 88.4% | SK-MEL-28 melanoma 107%

C=C1C(=O)O[C@H]2[C@H]1CC/C(COC(=O)/C=C/c1cccnc1)=C\CC[C@@]1(C)O[C@@H]21
inactive: DU-145 prostate 13.1% | MDA-MB-231 breast 38.7% | SF-268 CNS 57.6% | SF-295 CNS 84.4% | UACC-257 melanoma 28.9% | M14 melanoma 26.3% | HT29 colon 11.1% | SNB-75 CNS 72.2% | SNB-19 CNS 75.2% | U251 CNS 57.7% | PC-3 prostate 57.5% | SK-MEL-5 melanoma 68.2% | UACC-62 melanoma 41.1% | LOX IMVI melanoma 30.7% | SK-MEL-28 melanoma 43.7%
active: K-562 leukemia 6.99% | MALME-3M melanoma -35.9% | RXF 393 renal -9.04% | SF-539 CNS 6.08% | HCT-15 colon 3.01%

O=c1[nH]c(-c2cccc(F)c2)cc2cc(F)ccc12
inactive: DU-145 prostate 30.1% | K-562 leukemia 14.1% | MALME-3M melanoma 73% | MDA-MB-231 breast 49.8% | SF-268 CNS 68.4% | UACC-257 melanoma 55.3% | M14 melanoma 20.3% | HCT-15 colon 16.7% | SNB-75 CNS 12.1% | SNB-19 CNS 26.6% | U251 CNS 21.6% | PC-3 prostate 16.3% | SK-MEL-5 melanoma 42.2% | UACC-62 melanoma 36.4% | LOX IMVI melanoma 43.3% | SK-MEL-28 melanoma 61.7%
active: RXF 393 renal 9.93% | SF-295 CNS 8.3% | SF-539 CNS -1.4% | HT29 colon 6.64%

O=C1C(Cl)=C(Nc2ccc3c(c2NC2=C(Cl)C(=O)c4ccccc4C2=O)C(=O)c2ccccc2C3=O)C(=O)c2ccccc21
active: DU-145 prostate -83.9% | MALME-3M melanoma -85.1% | UACC-257 melanoma -20.4% | M14 melanoma -64.8% | HT29 colon 5.49% | SNB-75 CNS -15.1% | SK-MEL-5 melanoma -95.5% | UACC-62 melanoma -62.6% | LOX IMVI melanoma 3.18%
inactive: K-562 leukemia 16.6% | MDA-MB-231 breast 14.6% | RXF 393 renal 48.5% | SF-268 CNS 39.5% | SF-295 CNS 23.8% | SF-539 CNS 15% | HCT-15 colon 15.6% | SNB-19 CNS 29.1% | U251 CNS 14.3% | PC-3 prostate 11% | SK-MEL-28 melanoma 47.1%

O=c1c2ccccc2oc2ccc(OCCCCCN3CCCCCC3)cc12
inactive: DU-145 prostate 94.1% | K-562 leukemia 21.3% | MALME-3M melanoma 40.2% | MDA-MB-231 breast 77.6% | RXF 393 renal 58.6% | SF-268 CNS 79% | SF-295 CNS 87.8% | SF-539 CNS 79.4% | M14 melanoma 31.5% | HCT-15 colon 33.1% | HT29 colon 12.9% | SNB-75 CNS 77.1% | SNB-19 CNS 84% | U251 CNS 60.3% | PC-3 prostate 80.7% | LOX IMVI melanoma 49.8% | SK-MEL-28 melanoma 86.3%
active: UACC-257 melanoma 2.91% | SK-MEL-5 melanoma -35.2% | UACC-62 melanoma 2.08%

COc1cc(C2CC(c3ccc(Nc4nc(NCCO)nc(NCCO)n4)cc3)=NN2c2cc(Cl)cc(Cl)c2)cc(OC)c1OC (stereo not given)
active: K-562 leukemia 2.02% | MALME-3M melanoma -66.3% | MDA-MB-231 breast -19.2% | RXF 393 renal -42.5% | SF-268 CNS -33.3% | SF-295 CNS 6.18% | SF-539 CNS -61.3% | M14 melanoma -14.3% | HT29 colon -47% | SNB-75 CNS -14.6% | U251 CNS -36.2% | PC-3 prostate -42.1% | SK-MEL-5 melanoma -45.8% | UACC-62 melanoma 2.21% | LOX IMVI melanoma -60.2% | SK-MEL-28 melanoma -70%
inactive: DU-145 prostate 12.8% | UACC-257 melanoma 13.2% | HCT-15 colon 16.3% | SNB-19 CNS 17.4%

OCCNc1nc(NCCO)nc(Nc2ccc(C3=NN(c4cc(Cl)cc(Cl)c4)C(c4ccc(Cl)cc4)C3)cc2)n1 (stereo not given)
inactive: SF-268 CNS 19.1% | UACC-257 melanoma 48.4% | SNB-19 CNS 15.8% | SK-MEL-5 melanoma 24.9% | UACC-62 melanoma 13.1%
active: DU-145 prostate 0.477% | K-562 leukemia 4.31% | MALME-3M melanoma -43.7% | MDA-MB-231 breast 7.31% | RXF 393 renal -57.8% | SF-295 CNS -68.3% | SF-539 CNS -45.2% | M14 melanoma 1.11% | HCT-15 colon 5.12% | HT29 colon -46% | SNB-75 CNS -6.43% | U251 CNS -47.8% | PC-3 prostate -12.1% | LOX IMVI melanoma -53.4% | SK-MEL-28 melanoma -55.8%

O=C(Nc1nc(-c2ccccc2)cs1)c1cc(-c2ccc(Br)cc2)nc2ccccc12
inactive: DU-145 prostate 68.7% | K-562 leukemia 24.3% | MALME-3M melanoma 112% | MDA-MB-231 breast 57.8% | RXF 393 renal 65.7% | SF-268 CNS 53.8% | SF-295 CNS 49.9% | SF-539 CNS 63% | UACC-257 melanoma 56% | M14 melanoma 75.3% | HCT-15 colon 33% | HT29 colon 39.8% | SNB-75 CNS 85.1% | SNB-19 CNS 79.2% | U251 CNS 42% | PC-3 prostate 28.9% | SK-MEL-5 melanoma 54.8% | UACC-62 melanoma 50.5% | LOX IMVI melanoma 42.7% | SK-MEL-28 melanoma 68.3%

COc1c(O)cc2oc3cc(O[C@@H]4OC(C)[C@@H](O)[C@H](O)C4O)c(CC=C(C)C)c(O)c3c(=O)c2c1CC=C(C)C (stereo not given in full)
inactive: DU-145 prostate 103% | K-562 leukemia 74.3% | MALME-3M melanoma 103% | MDA-MB-231 breast 89.5% | RXF 393 renal 103% | SF-268 CNS 92.7% | SF-295 CNS 93.3% | SF-539 CNS 99% | UACC-257 melanoma 104% | M14 melanoma 99.8% | HCT-15 colon 85.1% | HT29 colon 84.3% | SNB-75 CNS 88.9% | SNB-19 CNS 102% | U251 CNS 86.6% | PC-3 prostate 74.9% | SK-MEL-5 melanoma 91% | UACC-62 melanoma 96.9% | LOX IMVI melanoma 89.3% | SK-MEL-28 melanoma 105%

COc1ccc2nc3nc4ccc[nH]c4cc3c2c1
inactive: DU-145 prostate 88.3% | K-562 leukemia 99.6% | MALME-3M melanoma 90% | MDA-MB-231 breast 98% | RXF 393 renal 101% | SF-268 CNS 84.5% | SF-295 CNS 112% | SF-539 CNS 94% | UACC-257 melanoma 115% | M14 melanoma 101% | HCT-15 colon 82.9% | HT29 colon 97.7% | SNB-75 CNS 82.5% | SNB-19 CNS 105% | U251 CNS 94.8% | PC-3 prostate 93.2% | SK-MEL-5 melanoma 88.6% | UACC-62 melanoma 105% | LOX IMVI melanoma 95.1% | SK-MEL-28 melanoma 110%

COCCOCCOCc1n(Cc2ccc3ccccc3c2)c2ccccc2[n+]1Cc1ccc2ccccc2c1
active: MALME-3M melanoma -18.1% | MDA-MB-231 breast -1.76% | UACC-257 melanoma -13.1% | M14 melanoma 6.95% | HT29 colon -5.47% | SNB-75 CNS -4.1% | PC-3 prostate 5.49% | SK-MEL-5 melanoma -91.9% | UACC-62 melanoma -29.6% | LOX IMVI melanoma -26.6%
inactive: DU-145 prostate 32.7% | K-562 leukemia 11% | RXF 393 renal 21.1% | SF-268 CNS 17.9% | SF-295 CNS 13.1% | SF-539 CNS 37.2% | HCT-15 colon 88.4% | SNB-19 CNS 23% | U251 CNS 12.4% | SK-MEL-28 melanoma 16.8%

Cc1cccc(C)c1NCc1nnc(-c2ccco2)o1
inactive: DU-145 prostate 99.9% | K-562 leukemia 100% | MALME-3M melanoma 85.2% | MDA-MB-231 breast 79.7% | RXF 393 renal 102% | SF-268 CNS 93.5% | SF-295 CNS 92.4% | SF-539 CNS 97.7% | UACC-257 melanoma 98.7% | M14 melanoma 99% | HCT-15 colon 103% | HT29 colon 93.9% | SNB-75 CNS 85.5% | SNB-19 CNS 101% | U251 CNS 96.9% | PC-3 prostate 81% | SK-MEL-5 melanoma 96.3% | UACC-62 melanoma 90.1% | LOX IMVI melanoma 93.5% | SK-MEL-28 melanoma 110%

C#C[C@@]1(O)[C@@H](CO)O[C@@H](n2cc(I)c3c(N)ncnc32)[C@@H]1O
inactive: SF-268 CNS 28.5% | SF-295 CNS 10.5% | UACC-257 melanoma 44.7% | M14 melanoma 22.4% | SK-MEL-28 melanoma 43.2%
active: DU-145 prostate 7.45% | K-562 leukemia 6.9% | MALME-3M melanoma -5.65% | MDA-MB-231 breast 2.55% | RXF 393 renal -27.7% | SF-539 CNS -40.5% | HCT-15 colon 5.73% | HT29 colon 2.8% | SNB-75 CNS -10.1% | SNB-19 CNS 8.06% | U251 CNS -0.637% | PC-3 prostate 4.04% | SK-MEL-5 melanoma -9.34% | UACC-62 melanoma 4.29% | LOX IMVI melanoma -42.3%

From PubChem BioAssay (NCI)
